From PubChem BioAssay
Shown are actives, neighbours in structure and some others; about 4.1% of the full set was active somewhere.
TROY signal inh: inhibitors of TROY-driven NF-kB signaling, primary screen, Q293 LMP1-TROYcd cells, NF-kB luciferase, uHTS | Q293 LMP1-TROYcd NF-kB luciferase reporter, 4 h | 360,000 compounds, 0.98% hits | inhibition, % at 10 µM;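 active means compounds whose plate-normalised and pattern-corrected inhibition of the luciferase reporter signal at the single screening dose is 50% or more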
EBV LMP1 NFkB: EBV LMP1-driven NF-kappaB luciferase reporter inhibitors, primary screen, cell-based, luminescence, single point; LMP1-induced NF-kappaB luciferase reporter cells; inhibition, % at 12.5 µM; 350,000 compounds, 0.69% hits; in the data active means inhibition above about 41%;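 further: 0% = neutral control wells and 100% = reference inhibitor control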
Peg3 prom inh: Peg3 promoter-driven luciferase inhibitors, primary screen, cell-based, HeLa, luciferase luminescence; inhibition, % at 20 µM; 360,000 compounds, 1.7% hits; HeLa PEG-Prom luciferase reporter, overnight; AID 588405, 2011;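 active means inhibition of at least 50% at 20 µM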
TWEAK Fn14 block: inhibitors of TWEAK-Fn14 signaling, primary screen, luciferase reporter cells, uHTS. TWEAK-stimulated Fn14 reporter cells, luciferase luminescence, 8 h. inhibition, % at 10 µM. 360,000 compounds, 2% hits; in the data active means inhibition above about 50%
Shn3 inh set2: reduction of Shn3 3'UTR firefly luciferase signal, primary screen, Schnurri-3 inhibitor project, cell-based, Clone20 osteoblasts, set 2. Clone20 osteoblast Shn3 3'UTR firefly luciferase, 24 h. inhibition, % at 12.5 µM. 360,000 compounds, 0.52% hits. AID 588674, 2011;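 active means mean inhibition of at least 75% with every replicate also reaching 75%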;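 further: 0% = median of neutral control wells and 100% = pilot-screen positive control compound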
MITF TRPM1 inh: inhibitors of MITF-dependent TRPM1 promoter reporter, primary screen, cell-based, SK-MEL-5, single point, luciferase. 330,000 compounds, 0.83% hits. SK-MEL-5 TRPM1 promoter luciferase, 24 h. inhibition, % at 12.5 µM. AID 488899, 2010;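 active means mean inhibition across replicates of 60% or more, whatever share of single replicates reaches that level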
* marks the source's active call; other numbers are inactive results; ? = inconclusive; / = no result shown; ! = not confirmed by another sample.

SMILES	TROY signal inh	EBV LMP1 NFkB	Peg3 prom inh	TWEAK Fn14 block	Shn3 inh set2	MITF TRPM1 inh
CCOC(=O)C1CCN(C(=O)COC(=O)CSc2ccc(C(N)=O)cc2[N+](=O)[O-])CC1	1	-3	13	3	-16	-10
c1cnc2c(c1)ccc1cccnc12	-2	18	31	-19	95*!	79*!
CC(C)(C)OC(=O)N1CCC(c2c(C(=O)NCC3CCN(C4CCCC4)C3)cnn2-c2ccccc2Cl)CC1 (configuration not stated)	8	-4	-11	-17	20	-6
COc1ccc(-c2cc(-c3nnc(COC(=O)C4CC4)o3)c3ccccc3n2)cc1OC	-9	0	22	9	8	-7
c1csc(C2=Nn3c(nnc3-c3ccncc3)SC2)c1	47	-1	-12	69*	24	-13
O=C(CCN1C(=O)/C(=C/c2ccccc2)SC1=S)NCCc1ccc(O)cc1	-19	5	95*	-5	-21	-5
COc1ccc(Cc2nc3ccc(C(=O)NC(C)Cc4ncccc4C)cc3o2)cc1OC (configuration not stated)	8	1	-77	20	8	-10
C[n+]1c2n(c3ccccc31)N=C(c1cc(C(C)(C)C)c(O)c(C(C)(C)C)c1)CS2	57*	45*	86*	88*	90*	0
CC(=O)[C@H]1CC[C@H]2[C@@H]3CCC4=CC(=O)CC[C@]4(C)[C@H]3[C@H](O)C[C@]12C	1	5	-7	-17	-8	-4
O=[N+]([O-])c1cccnc1N1CCN(Cc2ccc3c(c2)OCO3)CC1	5	-8	-47	-5	12	-7
CN1C=C/C(=C\c2cc[n+](C)c3ccccc23)c2ccccc21	1	35	11	28	69	77*
Cc1cc(C(=O)CN2C(=O)C(=O)N(Cc3ccccc3)C2=O)c(C)n1-c1ccc2c(c1)OCCO2	22	2	22	51*	7	-4
COc1ccc(OC)c(S(=O)(=O)Nc2ccc(O)c3ccccc23)c1	12	12	67*	-3	9	30
CCOC(=O)C1(Cc2ccc(OC)cc2)CCN(C(=O)[C@@H]2CCCN2C(C)=O)CC1	-26	-10	-44	-29	-13	-22
Cc1ccccc1OCCC(=O)N1CCN(S(=O)(=O)c2ccc(F)cc2)CC1	-35	-1	7	8	15	8
Oc1ccc(C[C@@H]2CNC(=S)N2CCc2cc(C(F)(F)F)cc(C(F)(F)F)c2)cc1	4	2	-15	1	5	2
COc1ccc2oc(C(=O)OCC(=O)N(C)CC(=O)Nc3ccc(C)cc3)c(C)c2c1	7	-11	-7	-14	-6	8
CC1(C)N=C(N)N=C(N)N1c1ccc(OCCCOc2ccccc2)c(Cl)c1	6	-5	26	87*	-7	42
c1ccc(-c2noc(-c3cccc4ccccc34)n2)nc1	20	-1	-63	77*	-35	8
COc1ccc(CCNC(=O)C2CCCN(S(C)(=O)=O)C2)cc1 (configuration not stated)	11	-7	9	-4	0	0
O=C(COc1ccccc1)NNc1c2ccccc2nc2ccccc12	-2	-15	32	16	29	10
COc1ccc(OCCCN(C)Cc2ccccc2)cc1	0	7	9	76*	-6	-11
Cc1sc2ncnc(N3CCC(C(=O)Nc4ccccc4C(C)(C)C)CC3)c2c1C	53*	?	8	74*	67	-12
Cn1nc(-c2ccc(Cl)cc2)c2cc(C(=O)N3CCN(c4ccccn4)CC3)sc21	52*	-2	36	79*	83	34
Cn1ccc2c(-c3cncc4ccccc34)cc3c(c21)C1CCC3C1 (configuration not stated)	6	/	12	7	0	/
SMILES	TROY signal inh	EBV LMP1 NFkB	Peg3 prom inh	TWEAK Fn14 block	Shn3 inh set2	MITF TRPM1 inh
CN(CC(O)COCc1ccccc1F)C1CCCCC1 (configuration not stated)	5	6	2	64*	3	3
Cc1c(/C=N/NC(=O)c2sc3ccccc3c2Cl)cnn1C	-60	0	12	8	-2	-8
CC(=O)NC1=NC(=O)/C(=C/c2cn(C(C)=O)nc2-c2ccccc2)S1	43	14	-6	74*	8	-4
CC1(C)CC(=O)C2=C(C1)N=C1c3ccccc3C(=O)C1C2c1ccc(Cl)cc1 (configuration not stated)	26	7	58*	66*	28	20
CCOCCCNC(=O)/C(C#N)=C/c1ccc(Cl)c([N+](=O)[O-])c1	-3	58*	105*	11	0	89*
CC1(C)CC=CC(COC(=O)c2ccccc2C(=O)O)C1 (configuration not stated)	-30	-10	-88	96*	-45	-16
O=C(CNC(=O)c1cn2ccccc2n1)Nc1ccc(F)c(F)c1	-55	-34	-334	-21	-85	-79
Cc1ccc(NC(=O)CCN2CCCCC2)cc1	69*	26	34	100*	25	5
O=C(NCc1cccc(Cl)c1)c1ccc(S(=O)(=O)Nc2cccc(C(F)(F)F)c2)cc1	55*	-6	11	32	15	3
CCOC(=O)c1c(C)c2c(=O)[nH]cnc2n1-c1ccccc1	42	27	-17	63*	3	-9
c1ccc2sc(NN=C3CCCCCC3)nc2c1	76*	1	-100	76*	17	3
c1ccc(-c2nc(-c3cccs3)[nH]c2-c2ccccc2)cc1	-14	6	2	52*	6	7
O=C(Cn1nnc(-c2ccccc2)n1)N/N=C/c1cc([N+](=O)[O-])c(Cl)cc1Cl	-12	-2	50*	-57	-8	12
CN(C)c1ccc(/C=N/Nc2nc3ccccc3o2)cc1	53*	24	-75	81*	10	9
O=C(NCCc1ccc(F)cc1)Nc1ccc([N+](=O)[O-])cc1	-1	-18	-56	-9	18	-15
